RPL19A-GFP yeast: RPL19A-GFP expression modulators in yeast, primary screen, cell-based, S. cerevisiae, multiplex flow cytometry, MLPCN; S. cerevisiae RPL19A-GFP strain, 3 h; hits give low values; percent response vs DMSO, % at 10 µM; 330,000 compounds, 0.3% hits; AID 2025, 2009;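 active means percent response vs DMSO below 50%; inconclusive means fewer than 70 events counted for the yeast strain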;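 further: median channel GFP fluorescence of the barcoded RPL19A-GFP strain; ratio of sample median GFP to plate DMSO average so 100% = DMSO; lower means less RPL19A-GFP as with rapamycin TOR inhibition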
CIT2 TOR yeast: modulators of CIT2-GFP expression in yeast, primary screen, S. cerevisiae, GFP fusion, multiplex flow cytometry, MLPCN library | 320,000 compounds, 0.065% hits | S. cerevisiae CIT2-GFP strain, 3 h; 100 means same as DMSO wells | GFP response vs DMSO, % at 10 µM | AID 2029, 2009;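 active means GFP response relative to DMSO above a set limit, near the screen mean plus 3 SD, cut at about 150% in these data; inconclusive means Fewer than 70 cells measured for a yeast strain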;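 further: ratio of well median GFP fluorescence to mean of DMSO wells on the plate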
LAP4 TOR yeast: modulators of LAP4-GFP expression in yeast, primary screen, S. cerevisiae, multiplex flow cytometry, MLPCN library | 3 h; median GFP as percent of DMSO wells | GFP response vs DMSO, % at 10 µM | 320,000 compounds, 0.34% hits;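 active means GFP response vs DMSO above a set limit, about the screen mean plus 3 SD, cut at about 150% in these data; inconclusive means under 70 cell events counted for the yeast strain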
AGP1 TOR yeast: modulators of AGP1-GFP expression in yeast TOR pathway, primary screen, cell-based, multiplex flow cytometry, S. cerevisiae, MLPCN library; 3 h; GFP as percent of DMSO wells; GFP response vs DMSO, % at 10 µM; 320,000 compounds, 0.02% hits;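 active means GFP response relative to DMSO above a set limit, near screen average plus 3 SD, cut at about 150% in these data; inconclusive means fewer than 70 cells counted for the yeast strain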;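 further: median GFP channel fluorescence of the gated AGP1 strain per well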
MEP2 TOR yeast: modulators of MEP2-GFP levels in yeast, primary screen, S. cerevisiae, multiplex flow cytometry, MLPCN library; S. cerevisiae MEP2-GFP strain, 3 h; 100% = DMSO control level; GFP response vs DMSO, % at 10 µM; 330,000 compounds, 0.51% hits;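 active means GFP response versus DMSO above a set limit, roughly screen mean plus 3 SD, cut at about 180% in these data; inconclusive means fewer than 70 cells counted for a yeast strain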;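 further: median GFP fluorescence of the barcode-gated MEP2-GFP cells per well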
Efflux pump inh: inhibitors of Candida efflux pumps in yeast, primary screen, S. cerevisiae, Nile Red, multiplex; S. cerevisiae Candida pump triplex; inhibition, % at 10 µM; 330,000 compounds, 0.44% hits; AID 485275, 2010;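 active means plate passing quality check with inhibition over a set limit, or well fluorescence over plate mean plus 4 SD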;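 further: Nile Red retained in pooled yeast measured as flow cytometry median fluorescence; 0% = buffer negative control and 100% = Enniatin B positive control; higher means more Nile Red kept so more efflux inhibition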
The depositor's hits bear a star; ? = inconclusive; · = not tested or not shown; [ ] = remark or other dose. The list is not random: actives were taken first. Their share in the collection is about 1.3%.

SMILES	RPL19A-GFP yeast	CIT2 TOR yeast	LAP4 TOR yeast	AGP1 TOR yeast	MEP2 TOR yeast	Efflux pump inh
COc1ccccc1C1C2=C(CCCC2=O)N(CC(=O)O)C2=C1C(=O)CCC2	14*[may fluoresce violet]	?	58	?	257*[may fluoresce violet]	0
CCC(C)(C)NC(=O)C(c1ccco1)N(C(=O)CNC(=O)c1cccs1)c1cccnc1 (stereo not given)	54	?	91	41	288*[may fluoresce violet]	0
Cc1cc(C)c2sc(NC(=O)c3ccc([N+](=O)[O-])o3)nc2c1	94	?	194*[may fluoresce violet]	18	156	0
O=C(Nc1ccccc1Cl)c1cccc(NC(=O)c2cccs2)c1	108	92	73	87	104	0
O=C(Nc1nc2ccccc2s1)c1cccc(S(=O)(=O)N2CCc3ccccc32)c1	102	99	107	101	103	0
Cc1ccc(C(=O)OCC(=O)NC(C)C)cc1S(=O)(=O)N1CCOCC1	100	115	107	107	105	0
N#Cc1c(N)nc2c(c1-c1ccncc1)CCCCC2	54	?	80	?	817*[may fluoresce violet]	0
NC(=O)c1cccc(-c2noc(-c3ccccc3F)n2)c1	88	?	69	17	203*[may fluoresce violet]	0
CC(=O)NCC(=O)NC(C(=O)Nc1ccc2c(c1)OCCO2)c1ccccc1 (stereo not given)	106	104	100	105	96	0
C/C(=N\NC(=O)CC#N)c1cc2ccc(O)cc2oc1=O	16*[may fluoresce violet]	?	61	?	201*[may fluoresce violet]	0
CC(C)(C)OC(=O)CC12CCCCC1NC(=O)O2 (stereo not given)	92	85	123	81	88	0
COC(=O)c1ccc(C(=O)OC)c(NC(=O)C2CCCO2)c1 (stereo not given)	107	97	91	96	105	0
COc1ccc2nc(/C=N/NC(=O)CCCCCNC(=O)OC(C)(C)C)ccc2c1	62	?	108	?	204*[may fluoresce violet]	0
COC(=O)[C@@]1(Cc2ccc(OC)cc2)[C@@H]2C(=CC(=O)[C@H]2CC(=O)C(=O)N(C)C)CN1C(=O)c1ccccc1	104	111	107	100	94	0
COC(=O)c1ccccc1NC(=S)NC(=O)c1ccccc1	98	104	91	89	100	0
CC1=CN2C(=NC(=O)CC2(C)C(=O)N(CC(=O)NC2CCCC2)c2ccccc2C)C=C1 (stereo not given)	36*[may fluoresce violet]	·	91	?	285*[may fluoresce violet]	0
N#Cc1cncc(-c2ccc3c(c2)OCCOCCOCCOCCOCCO3)n1	25*[may fluoresce violet]	?	102	?	233*[may fluoresce violet]	0
CCc1cccc(NC(=O)CN(C)S(=O)(=O)c2cccs2)c1	98	98	103	101	99	0
O=C(C1=C(O)C(=O)N(CCN2CCOCC2)C1c1ccc(F)cc1)c1cc2ccccc2o1 (stereo not given)	16*[may fluoresce violet]	?	70	?	158	0
O=C(Nc1nc2c(s1)CCCC2)c1cc2n(n1)C(C(F)(F)F)CC(C1CC1)N2 (stereo not given)	61	?	85	·	182*[may fluoresce violet]	0
O=C1/C(=C\c2cccs2)SC(=S)N1C1CCS(=O)(=O)C1 (stereo not given)	13*[may fluoresce violet]	?	?	?	?	0
CCN(CC)C(=S)SCC(=O)c1ccccc1	100	·	111	97	95	0
CN(Cc1cc([N+](=O)[O-])c2cccnc2c1O)C1CCCCC1	110	103	96	102	104	8.2*
CC(=O)N=c1c(C#N)cc2c(=O)n3cccc(C)c3nc2n1Cc1ccco1	55	?	97	15	198*[may fluoresce violet]	0
Cc1cccn2c(=O)c(/C=C(\C#N)C(=O)NC3CCS(=O)(=O)C3)c(Oc3ccccc3Cl)nc12 (stereo not given)	51	?	67	?	234*[may fluoresce violet]	0
SMILES	RPL19A-GFP yeast	CIT2 TOR yeast	LAP4 TOR yeast	AGP1 TOR yeast	MEP2 TOR yeast	Efflux pump inh
O=C(CCCc1nc(-c2ccc(Cl)cc2)no1)NC1CCCC1	105	94	107	93	96	0
CCOc1ccc(S(=O)(=O)N(CC(=O)N2CCC(C(N)=O)CC2)c2ccc(F)cc2)cc1	99	103	95	106	99	0
COc1ccc(C(=O)c2ccccc2)cc1	108	106	110	101	109	0
Nc1c(C(=O)Nc2ccccc2)c2nc3ccccc3nc2n1CCCN1CCOCC1	42*[may fluoresce violet]	?	78	?	117	0
CNC(=O)COC(=O)c1ccc(Cl)c(S(N)(=O)=O)c1	109	114	110	112	111	0
Cc1nc2ccccc2nc1OCc1cccc([N+](=O)[O-])c1	105	103	96	104	93	0
COc1ccc(C2C3=C(CC(C)(C)CC3=O)N(CC(=O)O)C3=C2C(=O)CC(C)(C)C3)cc1OC	96	111	95	105	101	0
COc1ccccc1NC(=S)N1CCC(c2nc3cc(C)c(C)cc3[nH]2)CC1	59	?	98	?	300*[may fluoresce violet]	0
O=c1c(Cl)c(Nc2cccc(Cl)c2)cnn1-c1nc2ccccc2s1	100	93	108	102	123	0
O=[N+]([O-])c1ccc(O)c2cccnc12	99	111	100	105	99	0
CCN(CC)CCNC(=O)C1CCC(=O)N(c2ccc(OC)cc2)C1c1ccc(F)cc1 (stereo not given)	58	?	91	20	230*[may fluoresce violet]	0
COCCNC(=O)C(c1ccc(C)cc1)N(Cc1ccco1)C(=O)CCC(=O)Nc1ccccn1 (stereo not given)	66	?	86	75	210*[may fluoresce violet]	0
CCC1C(=O)Nc2ccccc2N1C(=O)COc1ccccc1 (stereo not given)	94	156*[may fluoresce green]	104	116	106	0
O=C(c1ccc2c(c1)OCO2)N1CCC2(CC1)Oc1ccc(F)cc1C(=O)C21CC(c2cccnc2)=NO1 (stereo not given)	97	102	111	94	91	0
Cc1cc(=O)oc2cc(NS(=O)(=O)c3ccc(F)cc3)ccc12	98	98	108	104	93	0

Source: PubChem BioAssay
